PubChem BioAssay (NCI)
Compounds without any hit were thinned out: in the full panel of roughly 79,000, 15% have a hit. A number with no mark means an inactive call. The source made the active and inactive calls. Cut-off read from the data, not from the text of the source: active = growth inhibition above about 70%; inactive = the rest.

How the values were obtained:
[1] = NCI Yeast Anticancer Drug Screen. Data for the wt1 strain (AID 149);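 note: 0% = growth of vehicle-treated wt1 cultures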; details: S. cerevisiae wt1 strain (SPY 50644) growth inhibition, hits give high values
How it was run: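 Each compound is tested on wt1 yeast and the loss of growth versus vehicle gives the inhibition value.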

[2] = NCI Yeast Anticancer Drug Screen. Data for the rad50EPP+ strain (AID 151);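 note: 0% = growth of vehicle-treated control cultures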; details: S. cerevisiae rad50 mutant strain, hits give high values
How it was run: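 Strain rad50EPP+; compound exposure; % growth inhibition vs vehicle.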

[3] = NCI Yeast Anticancer Drug Screen. Data for the rad50 strain (AID 155);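 note: 0% = growth of vehicle-only cultures of the same strain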; details: S. cerevisiae rad50 strain growth inhibition, hits give high values
How it was run: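 Vehicle-treated cultures provide the reference for the growth inhibition reported for compound-exposed, repair-deficient yeast.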

[4] = NCI Yeast Anticancer Drug Screen. Data for the mec2-1 strain (AID 157); details: S. cerevisiae mec2-1 strain, hits give high values
How it was run: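 Cells of the genetically defined mec2-1 yeast strain are incubated with test compound. Inhibition of growth is calculated against vehicle-treated controls.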

[5] = NCI Yeast Anticancer Drug Screen. Data for the rad14 strain (AID 159);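 note: 0% = growth of vehicle-treated control cultures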; details: S. cerevisiae rad14 strain growth inhibition, hits give high values
How it was run: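 Inhibition of growth is reported for a repair-deficient yeast mutant following compound treatment, calculated relative to cultures that received vehicle.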

[6] = NCI Yeast Anticancer Drug Screen. Data for the sgs1 mgt1 strain (AID 161);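 note: 0% = growth of cultures given vehicle only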; details: S. cerevisiae sgs1 mgt1 strain, hits give high values
How it was run: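 Test agents were incubated with a DNA-repair-mutant yeast strain. Growth was then read and compared against vehicle-treated controls.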

[7] = NCI Yeast Anticancer Drug Screen. Data for the CLN2oe strain (AID 163);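 note: 0% = growth of vehicle-only control cultures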; details: S. cerevisiae CLN2oe strain, hits give high values
How it was run: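 Strain altered in cell-cycle control, incubated with compound; growth compared to solvent-treated controls.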

[8] = NCI Yeast Anticancer Drug Screen. Data for the cln2 rad14 strain (AID 165);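 note: 0% = growth equal to vehicle treated cultures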; details: S. cerevisiae cln2 rad14 strain, hits give high values
How it was run: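 The screen exposed genetically defined yeast (cln2 rad14) to test compounds and scored growth inhibition relative to vehicle-treated controls.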

[9] = NCI Yeast Anticancer Drug Screen. Data for the bub3 strain (AID 167); details: S. cerevisiae bub3 mutant strain, hits give high values
How it was run: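 Mutant yeast screening strain plus compound; vehicle-treated cultures serve as the 0% inhibition reference.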

[10] = NCI Yeast Anticancer Drug Screen. Data for the wt2 strain (AID 169); details: S. cerevisiae wt2 strain growth inhibition, hits give high values
How it was run: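 Steps: yeast strain treated with compound; growth recorded; inhibition calculated relative to cultures given vehicle alone.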

[11] = NCI Yeast Anticancer Drug Screen. Data for the mlh1 strain (AID 171);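 note: 0% = growth of vehicle-treated control cultures of the same strain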; details: S. cerevisiae mlh1 strain growth inhibition, hits give high values
How it was run: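 Yeast screen: mutant strain plus compound, growth scored against vehicle control wells.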

[12] = NCI Yeast Anticancer Drug Screen. Data for the sgs1 strain (AID 173);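 note: 0% = growth of vehicle-only control cultures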; details: S. cerevisiae sgs1 mutant, hits give high values
How it was run: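 Inhibition of yeast growth served as the measure. The mutant strain was treated with each compound, and growth was normalised to cultures receiving vehicle alone.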

[13] = NCI Yeast Anticancer Drug Screen. Data for the mlh1 rad18 strain (AID 175); details: S. cerevisiae mlh1 rad18 strain growth inhibition, hits give high values
How it was run: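 Compound-treated yeast growth, normalised to vehicle controls. Strain bears defined DNA repair mutations.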

[14] = NCI Yeast Anticancer Drug Screen. Data for the rad18 strain (AID 177); details: S. cerevisiae rad18 mutant growth inhibition, hits give high values
How it was run: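 Inhibition values reflect reduced yeast growth compared with vehicle-treated controls, using a strain engineered with a DNA damage repair defect.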

[15] = at 5.0 µM (retest, dose inferred, filed as 0.5)
[16] = at 50.0 µM (retest, dose inferred, filed as 5.0)

CC(=O)Nc1ccc(SC(C)=O)cc1
growth inhibition ([1]; at 1.2 µM): -36% | growth inhibition ([1]; at 3.7 µM): -30% | growth inhibition ([1]; at 11.0 µM): -18% | growth inhibition ([1]; at 33.0 µM): 43% | growth inhibition ([1]; at 100.0 µM): 85% (active) | growth inhibition ([2]; at 1.2 µM): -29% | growth inhibition ([2]; at 3.7 µM): -22% | growth inhibition ([2]; at 11.0 µM): -6% | growth inhibition ([2]; at 33.0 µM): -1% | growth inhibition ([2]; at 100.0 µM): 29% | growth inhibition ([3]; at 1.2 µM): -29% | growth inhibition ([3]; at 3.7 µM): -4% | growth inhibition [3, 15]: 80% (active) | growth inhibition ([3]; at 11.0 µM): 7% | growth inhibition ([3]; at 33.0 µM): 59% | growth inhibition [3, 16]: 100% (active) | growth inhibition ([3]; at 50.0 µM): 70.7% (active) | growth inhibition ([3]; at 100.0 µM): 86% (active) | growth inhibition ([4]; at 1.2 µM): -41% | growth inhibition ([4]; at 3.7 µM): -45% | growth inhibition [4, 15]: 72% (active) | growth inhibition ([4]; at 11.0 µM): -9% | growth inhibition ([4]; at 33.0 µM): 62% | growth inhibition [4, 16]: 100% (active) | growth inhibition ([4]; at 50.0 µM): 56.8% | growth inhibition ([4]; at 100.0 µM): 86% (active) | growth inhibition ([5]; at 1.2 µM): -27% | growth inhibition ([5]; at 3.7 µM): -38% | growth inhibition ([5]; at 11.0 µM): -5% | growth inhibition ([5]; at 33.0 µM): 56% | growth inhibition ([5]; at 100.0 µM): 88% (active) | growth inhibition [6, 15]: -6% | growth inhibition [6, 16]: 78% (active) | growth inhibition ([6]; at 50.0 µM): 60.6% | growth inhibition ([7]; at 1.2 µM): -5% | growth inhibition ([7]; at 3.7 µM): -17% | growth inhibition ([7]; at 11.0 µM): 12% | growth inhibition ([7]; at 33.0 µM): 47% | growth inhibition ([7]; at 100.0 µM): 85% (active) | growth inhibition [8, 15]: 44% | growth inhibition [8, 16]: 85% (active) | growth inhibition ([8]; at 50.0 µM): 66.7% | growth inhibition ([9]; at 1.2 µM): -25% | growth inhibition ([9]; at 3.7 µM): -6% | growth inhibition [9, 15]: 18% | growth inhibition ([9]; at 11.0 µM): 0% | growth inhibition ([9]; at 33.0 µM): 63% | growth inhibition [9, 16]: 77% (active) | growth inhibition ([9]; at 50.0 µM): 55.6% | growth inhibition ([9]; at 100.0 µM): 87% (active) | growth inhibition ([10]; at 1.2 µM): -22% | growth inhibition ([10]; at 3.7 µM): -23% | growth inhibition ([10]; at 11.0 µM): -10% | growth inhibition ([10]; at 33.0 µM): 54% | growth inhibition ([10]; at 100.0 µM): 88% (active) | growth inhibition ([11]; at 1.2 µM): -25% | growth inhibition ([11]; at 3.7 µM): -26% | growth inhibition ([11]; at 11.0 µM): 6% | growth inhibition ([11]; at 33.0 µM): 54% | growth inhibition ([11]; at 100.0 µM): 86% (active) | growth inhibition ([12]; at 1.2 µM): -30% | growth inhibition ([12]; at 3.7 µM): -9% | growth inhibition ([12]; at 11.0 µM): 10% | growth inhibition ([12]; at 33.0 µM): 65% | growth inhibition ([12]; at 100.0 µM): 88% (active) | growth inhibition [13, 15]: 60% | growth inhibition [13, 16]: 100% (active) | growth inhibition ([13]; at 50.0 µM): 72.3% (active) | growth inhibition ([14]; at 1.2 µM): -28% | growth inhibition ([14]; at 3.7 µM): -10% | growth inhibition ([14]; at 11.0 µM): -4% | growth inhibition ([14]; at 33.0 µM): 52% | growth inhibition ([14]; at 100.0 µM): 84% (active)
